Results filed as inconclusive are left out. Calls of active or inactive are those of the source. Calls follow the shape of the dose curve; as a rule, active = well fitted cell-killing curve with a large enough effect; inconclusive = small, poorly fitted or top-dose-only effect; inactive = flat fitted curve, though single readings scatter.

Data on ten molecules can be found in PubChem BioAssay (NCATS).
Potency is read from the fitted curve at half-maximal effect.

A short description of the assay: Cell Viability - NIH 3T3 (AID 541). Also: nearly all actives have a fitted effect of over 25% in size.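 As to activity change, negative = cytotoxicity: plate controls were DMSO alone for no effect and tamoxifen positive control for full effect.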 Conditions: NIH 3T3 cell viability, qHTS; activity change, negative = cytotoxicity: at 92.2 µM (top of the series). The source says:
NIH Chemical Genomics Center [NCGC]
NIH Molecular Libraries Screening Centers Network [MLSCN]
National Institutes of Environmental Health Sciences [NIEHS]
National Toxicology Program [NTP]
We have developed a 1536-well cell-based assay for quantitative high throughput screening (qHTS) against a number of cell lines to determine in vitro cytotoxicity of small molecules. This particular assay uses the NIH 3T3 fibroblast cell line which is established from NIH Swiss mouse embryo.
NCGC Assay Protocol Summary:
The CellTiter-Glo luminescent cell viability assay (Promega) is a homogeneous method to measure the number of viable cells in culture. The end point readout of this assay is based on quantitation of intracellular ATP, an indicator of metabolic activity, using the luciferase reaction. Luciferase catalyzes the oxidation of beetle Luciferin to oxyluciferin and light in the presence of ATP. The luminescent signal is proportional to amount of ATP present.
Using the CellTiter-Glo luminescent cell viability assay, the amount of cellular ATP was measured in the NIH 3T3 cell line with complete culture medium following compound treatment for 40 hours. The assay was performed in opaque white Kalypsys 1536-well plates. In the screen, tamoxifen and doxorubicin were used as positive controls. Library compounds were measured for their ability to cause acute toxicity in the cell line, as reflected by a decrease in intracellular ATP levels, in a concentration-dependent manner. […] AC50 values were determined from concentration-response data modeled with the standard Hill equation.
qHTS protocol for CellTiter Glo NIH 3T3 cellular assay
[Step] [Parameter] [Value] [Description]
1. Reagent; 5 uL; 1000 NIH 3T3 cells/well
2. Time; 5 hr; 37 °C incubation
4. Controls; 23 nL; Tamoxifen 0.34 uM to 100 uM & Doxorubicin 0.02 nM to 100 uM
5. Time; 40 hr; 37 °C incubation
6. Reagent; 5 uL; CellTiter Glo reagent
7. Time; 20 min; Room Temperature
8. Detection; Luminescence; Viewlux plate reader
Keywords: cell viability, cytotoxicity, NIH 3T3 cell line, luminescence, NTPHTS, NTPHTS_NCGC, NIEHS, EPA, DSSTox, MLSMR, MLSCN, NIH Roadmap, qHTS, NCGC
Consider `COc1ccc(CN(CCN(C)C)c2ccccn2)cc1`, for which the activity change, negative = cytotoxicity was -13.1% (inactive).

With `COc1cc(Cc2cnc(N)nc2N)cc(OC)c1OC`, the activity change, negative = cytotoxicity is -10.3% (inactive).

As to `Nc1nc(N)c2nc(-c3ccccc3)c(N)nc2n1`, the activity change, negative = cytotoxicity is -88.4% (active).

Consider `NC(=Nc1ccccc1)Nc1ccccc1`, for which the activity change, negative = cytotoxicity was -3.31% (inactive).

Regarding `CN=C(NC#N)NCCSCc1nc[nH]c1C`, the activity change, negative = cytotoxicity was -4.92% (inactive).

For the molecule `Nc1ncn([C@@H]2O[C@H](CO)[C@@H](O)[C@H]2O)c(=O)n1`, the Potency was 5.01 µM (active).

For `O=c1[nH]c(=O)n([C@H]2C[C@H](O)[C@@H](CO)O2)cc1Br`, the activity change, negative = cytotoxicity is -17.9% (inactive).

`COC(=O)[C@H]1[C@H]2C[C@@H]3c4[nH]c5cc(OC)ccc5c4CCN3C[C@H]2C[C@@H](OC(=O)c2cc(OC)c(OC)c(OC)c2)[C@@H]1OC`: the activity change, negative = cytotoxicity is -19.4% (inactive).

As to `NC(=O)N1c2ccccc2C=Cc2ccccc21`, the activity change, negative = cytotoxicity was -9.01% (inactive).

For the molecule `CCCCNC(=O)NS(=O)(=O)c1ccc(C)cc1`, the activity change, negative = cytotoxicity is -10.4% (inactive).
